This is part of a sample that, as a whole, favours compounds with a hit. Of some 83,000 tested, about 20% had one in any assay.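 Compound tested at a single concentration for 48 hours in 96-well plates; a percent growth value below 10 was scored as active.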 Unmarked numbers belong to inactive results. Calls of active or inactive are those of the source.

Some test systems named below: DU-145 prostate; K-562 leukemia; MALME-3M melanoma; MDA-MB-231 breast; RXF 393 renal; SF-268 CNS; SF-295 CNS; SF-539 CNS; UACC-257 melanoma; M14 melanoma; HCT-15 colon; HT29 colon; SNB-75 CNS; SNB-19 CNS; U251 CNS; PC-3 prostate; SK-MEL-5 melanoma; UACC-62 melanoma; LOX IMVI melanoma; SK-MEL-28 melanoma.
Common to all, as to assay: NCI-60 one-dose screen, 48 h (100 = growth as untreated, 0 = no growth, -100 = all killed)
Settings in all cases: 10 µM unless noted

Consider `Cn1cc(-c2csc(-c3c[nH]c4ccc(F)cc34)n2)c2ccnc(Cl)c21`, for which the growth was 51.2% with DU-145 prostate; 53.3% with K-562 leukemia; 121% in the test with MALME-3M melanoma; 60.9% in the test on MDA-MB-231 breast; 67.8% with RXF 393 renal; 92% in the test with SF-268 CNS. Further, the growth with SF-295 CNS was 85%; in the test on SF-539 CNS, 68.9%; with UACC-257 melanoma, 39.3%; with M14 melanoma, 57.4%; in the test on HCT-15 colon, 5.69% (active); with HT29 colon, 29.8%. Besides, the growth is 77.5% with SNB-75 CNS; 91.4% in the test on SNB-19 CNS; 49.6% in the test on U251 CNS; 62.1% in the test with PC-3 prostate; 63.2% in the test on SK-MEL-5 melanoma; 70.6% in the test with UACC-62 melanoma. In addition, the figures for the growth in the test on LOX IMVI melanoma and with SK-MEL-28 melanoma were 67.5% and 93.5%, respectively.

Regarding `Cc1ccc(CNc2c3ccccc3nc3ccccc23)cc1`, the growth was 33.5% in the test on DU-145 prostate; 2.99% (active) with K-562 leukemia; 16.2% with MALME-3M melanoma; 43.2% in the test on MDA-MB-231 breast; 10.1% in the test on RXF 393 renal; 51.9% with SF-268 CNS. The growth with SF-295 CNS is 31.3%; in the test on SF-539 CNS, 18.1%; in the test with UACC-257 melanoma it was 39.4%; in the test on M14 melanoma, 28%; in the test on HCT-15 colon, 15.6%; in the test on HT29 colon, 10.3%. Also, the growth in the test with SNB-75 CNS is 41.7%; in the test with SNB-19 CNS, 29.7%; with U251 CNS it was 26%; in the test on PC-3 prostate, 24.3%; in the test on SK-MEL-5 melanoma, 30.1%; in the test with UACC-62 melanoma, 43.4%. The figures for the growth in the test on LOX IMVI melanoma and with SK-MEL-28 melanoma were 11.8% and 59.5%, respectively.

As to `Cc1c2cccnc2c(C)c2c1c1cc(CO)ccc1n2C`, the growth with DU-145 prostate is 25.3%; in the test with K-562 leukemia, 9.28% (active); with MALME-3M melanoma, 16.8%; in the test on MDA-MB-231 breast, 19.9%; with RXF 393 renal it was 30.2%; in the test on SF-268 CNS it was 28.8%. For the same compound, the growth is 24.7% in the test on SF-295 CNS; 23.2% with SF-539 CNS; -1.38% (active) in the test with UACC-257 melanoma; 29.8% in the test with M14 melanoma; 18.7% in the test with HCT-15 colon; 16% with HT29 colon. The growth in the test on SNB-75 CNS was 45.5%; in the test with SNB-19 CNS, 21.1%; in the test with U251 CNS, 14%; with PC-3 prostate it was 31%; with SK-MEL-5 melanoma, 30.6%; in the test with UACC-62 melanoma, -16.6% (active). Also, the values for the growth with LOX IMVI melanoma and in the test with SK-MEL-28 melanoma were 8.95% (active) and 30.6%, respectively.

In the case of `Cc1ccc(/C=C/C(=O)c2cccc(OCCCOc3cccc(C(=O)/C=C/c4ccc(C)cc4)c3)c2)cc1`, the growth in the test with DU-145 prostate is 88.9%; in the test on K-562 leukemia it was 52.9%; with MALME-3M melanoma, 98.8%; in the test with MDA-MB-231 breast, 86.8%; in the test on RXF 393 renal, 85.7%; with SF-268 CNS, 79.6%. In addition, the growth was 77.4% in the test with SF-295 CNS; 83.8% in the test on SF-539 CNS; 96.4% in the test on UACC-257 melanoma; 73.4% in the test with M14 melanoma; 64.4% with HCT-15 colon; 51.5% in the test on HT29 colon. The growth was 70.2% in the test on SNB-75 CNS; 77.2% in the test with SNB-19 CNS; 41% in the test on U251 CNS; 72.2% in the test on PC-3 prostate; 90.2% with SK-MEL-5 melanoma; 62.9% with UACC-62 melanoma. Further, the growth is 25.5% with LOX IMVI melanoma and 97.7% in the test on SK-MEL-28 melanoma.

Regarding `O=S(=O)(NCCCNc1nccc(-c2c(-c3cccc(F)c3)nc3occn23)n1)c1ccc(F)cc1`, the growth was 55.9% in the test with DU-145 prostate; 13% in the test with K-562 leukemia; 43.6% in the test with MALME-3M melanoma; 60.9% in the test on MDA-MB-231 breast; 63.6% with RXF 393 renal; 44.5% in the test on SF-268 CNS. The growth was 89.5% in the test on SF-295 CNS; 87% in the test with SF-539 CNS; 43.6% in the test with UACC-257 melanoma; 35.7% with M14 melanoma; 58.3% with HCT-15 colon; 21.9% with HT29 colon. Further, the growth is 73.5% in the test with SNB-75 CNS; 84.9% with SNB-19 CNS; 56.1% with U251 CNS; 29.4% in the test on PC-3 prostate; 32.7% with SK-MEL-5 melanoma; 26.5% in the test with UACC-62 melanoma. The growth is 44.7% in the test on LOX IMVI melanoma and 64.2% with SK-MEL-28 melanoma.

As for `O=C(Oc1ccc(CCl)cc1)c1ccccc1`, the growth with DU-145 prostate is -92.9% (active); in the test on K-562 leukemia, -37.5% (active); with MALME-3M melanoma, -69.3% (active); in the test with MDA-MB-231 breast, -82% (active); in the test on RXF 393 renal it was -90.5% (active); with SF-268 CNS, -79.3% (active). The growth with SF-295 CNS was -92.5% (active); in the test with SF-539 CNS it was -87.6% (active); in the test with UACC-257 melanoma, -67.4% (active); with M14 melanoma, -82.7% (active); with HCT-15 colon, -87.4% (active); in the test on HT29 colon it was -58.4% (active). Further, the growth in the test with SNB-75 CNS is -98.6% (active); in the test on SNB-19 CNS, -86.4% (active); with U251 CNS, -86.3% (active); in the test with PC-3 prostate it was -91.3% (active); in the test with SK-MEL-5 melanoma, -99% (active); in the test on UACC-62 melanoma, -76.9% (active). The growth is -85.1% (active) in the test on LOX IMVI melanoma and -75.6% (active) in the test on SK-MEL-28 melanoma.

For `Oc1c(CN2CCOCC2)cc(COCc2ccccc2)c2cccnc12`, the growth was 38% with DU-145 prostate; 14.8% with K-562 leukemia; 21.2% in the test with MALME-3M melanoma; 43.1% in the test with MDA-MB-231 breast; 58.5% in the test with RXF 393 renal; 23.7% in the test with SF-268 CNS. Also, the growth is 30.8% in the test with SF-295 CNS; 4.65% (active) in the test on SF-539 CNS; -9.19% (active) in the test with UACC-257 melanoma; 12% in the test on M14 melanoma; 20.5% with HCT-15 colon; 88.2% in the test with HT29 colon. In addition, the growth in the test with SNB-75 CNS was 49.5%; in the test on SNB-19 CNS, 35.7%; in the test on U251 CNS, 11%; in the test on PC-3 prostate, 31.4%; in the test on SK-MEL-5 melanoma, -12.3% (active); in the test on UACC-62 melanoma, -25.7% (active). Also, the growth was 12.5% with LOX IMVI melanoma and 36.3% in the test on SK-MEL-28 melanoma.

Source of the values: PubChem BioAssay (NCI).
